Compound activity: PubChem, National Center for Advancing Translational Sciences (NCATS)
An excerpt weighted towards active compounds, which were near 12% of everything screened.
G9a block = blocks human histone lysine methyltransferase G9a; actives 8.8% (n = 350,000); G9a H3K9 monomethylation, AlphaScreen, 2 h; Q96KQ7; Potency, µM (series often up to 102 µM), inactives show at the highest dose activity, negative = inhibition, usual class: inhibitors; AID 504332; also: % is scaled to controls: 0 for no effect and ±100 for the full control effect; nearly all actives have a fitted effect of over 75% in size
Target sequence (Q96KQ7 913-1193 limits assumed): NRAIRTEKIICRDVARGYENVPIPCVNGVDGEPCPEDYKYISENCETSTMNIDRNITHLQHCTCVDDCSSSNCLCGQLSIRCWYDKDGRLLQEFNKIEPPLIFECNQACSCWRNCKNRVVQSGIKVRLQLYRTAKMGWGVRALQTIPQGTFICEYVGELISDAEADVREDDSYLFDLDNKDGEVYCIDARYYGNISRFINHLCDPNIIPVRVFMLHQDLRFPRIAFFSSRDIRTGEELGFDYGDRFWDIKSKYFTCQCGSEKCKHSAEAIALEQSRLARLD
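AlphaScreen detection with an anti-monomethyl H3K9 antibody quantified product after a 2 h room-temperature reaction containing 500 nM biotinylated H3K9 peptide, 20 µM SAM and 20 nM enzyme, which had been preincubated 15 min with compound.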
L3MBTL1 inh = inhibitors of human L3MBTL1; AlphaScreen L3MBTL1–H3K9me1 peptide binding; Q9Y468; actives 0.66% (n = 230,000); AID 485360; Potency, µM (highest dose often 57.1 µM), without a hit: at the top dose activity, negative = inhibition, actives largely listed as inhibitors; also: % is scaled to controls: 0 for no effect and ±100 for the full control effect; nearly all actives have a fitted effect of over 60% in size
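First, the protein-peptide complex forms for 30 min at room temperature (L3MBTL1 50 nM, biotinylated H3K9me1 peptide 75 nM). Next, compounds are pin-transferred and incubated 30 min. Finally, AlphaScreen beads are added and read after 30 min.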
Sfp inh = blocks B. subtilis Sfp PPTase activity | actives 3.5% (n = 310,000) | Q9F4F7 | Potency, µM, without a hit: largest response in the series, negative = inhibition, usual class: inhibitors | Biochemical Sfp PPTase activity, qHTS;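 also: the enzyme is Sfp with the accession as filed and its product quenches rhodamine fluorescence; 0% = enzyme reaction without inhibitor and -100% = no enzyme wells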
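Buffer: 50 mM Hepes-Na pH 7.6, 10 mM MgCl2, 0.01% Nonidet P-40, 0.01% BSA. Enzyme 15 nM, pre-exposed to compound 15 min; substrates then added and fluorescence change tracked over 30 min.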
JMJD2A Tudor = inhibitors of human JMJD2A Tudor domain; O75164; Potency, µM (highest dose often 114 µM), for inactives: at the top dose activity change, negative = inhibition, most hits filed as inhibitors; actives 4.4% (n = 390,000); AlphaScreen JMJD2A-Tudor / H3K4me3 peptide binding; AID 504339; also: % is scaled to controls: 0 for no effect and ±100 for the full control effect; nearly all actives have a fitted effect of over 50% in size
HP1b binding inh = HP1-beta chromodomain-methylated histone interaction inhibition; P83916; AlphaScreen HP1-beta / biotin-H3K9me3 peptide binding; Potency, µM (titrated, usually from 114 µM), without a hit: top-dose activity change, negative = inhibition, actives largely listed as inhibitors; actives 0.56% (n = 390,000); also: nearly all actives have a fitted effect of over 70% in size
Target sequence (P83916 whole entry, looked up): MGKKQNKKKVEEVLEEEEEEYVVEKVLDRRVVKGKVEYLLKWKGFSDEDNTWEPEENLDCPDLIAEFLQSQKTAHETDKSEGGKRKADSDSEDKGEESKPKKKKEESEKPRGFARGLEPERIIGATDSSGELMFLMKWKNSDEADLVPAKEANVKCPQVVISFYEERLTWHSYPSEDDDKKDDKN
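Compound inhibition of the preformed complex between 50 nM HP1-beta and 50 nM biotinylated H3K9me3 peptide was read by AlphaScreen. Buffer was PBS pH 7.4 with 0.01% Tween-20. Incubations ran 30 min at room temperature, with 10 ug/mL donor/acceptor beads.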
BAZ2B inh = BAZ2B (human) inhibition; Potency, µM (series often up to 114 µM), for the others: at the top dose activity change, negative = inhibition, actives largely listed as inhibitors; AlphaScreen BAZ2B-H3K14Ac peptide displacement; Q9UIF8; actives 4.4% (n = 360,000); also: % is scaled to controls: 0 for no effect and ±100 for the full control effect; nearly all actives have a fitted effect of over 60% in size
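AlphaScreen displacement: compounds (up to 110uM) incubated 30 min at room temperature with a preformed 50 nM BAZ2B/50 nM biotinylated H3K14Ac peptide complex in PBS pH 7.4 with Tween-20. Donor and acceptor beads at 10 ug/mL final added, 20 min light-protected before reading.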
The depositor's hits bear a star; u = inconclusive; x = no result given; ! = not active in a repeat; [ ] = dose if it differs, or a comment. Calls follow the shape of the dose curve; as a rule, active = well fitted curve in the direction sought with a large enough effect; inconclusive = small, poorly fitted or top-dose-only effect, or another doubt; inactive = no such curve, though single readings can be large; an effect the other way counts as inactive or inconclusive. Potency is read from the fitted curve at half-maximal effect.

SMILES	G9a block	L3MBTL1 inh	Sfp inh	JMJD2A Tudor	HP1b binding inh	BAZ2B inh
COc1cc(/C=C2/SC(=S)N(Cc3ccccc3)C2=O)ccc1O	44.7µM*	u	-6.8%	39.8µM*	u	39.8µM*
COc1cc(C(=O)NNC(=O)c2cc(S(=O)(=O)N(C)C)ccc2N2CCCC2)cc(OC)c1OC	4.4%[59 µM]	-2.8%	x	-11.7%	26.0%	11.0%
CCCc1cc(=O)[nH]c(SCC(=O)Nc2nc3ccc(OCC)cc3s2)n1	-8.1%[0.501 µM]	4.2%	15.4%	-17.2%	32.1%	3.9%
CC1=C(c2ccc(C(C)C)cc2)S(=O)(=O)NC1=NCc1ccccc1C	-34.1%[59 µM]	x	x	-8.3%	22.5%	2.1%
Oc1ccc(N2CCN(c3ncnc4sc5c(c34)CCC5)CC2)cc1	-15.6%[2.33 µM]	-20.8%	56.2µM*	u	-63.5%	u
CCOc1c(Br)cc(CNc2ccc(N3CCOCC3)cc2)cc1OC	11.2µM*	x	u	50.1µM*	u	25.1µM*
N#C/C(=C(\O)c1cc(Cl)sc1Cl)c1nc2ccccc2[nH]1	28.9%	x	11.4%	-32.5%	18.4%[57 µM]	70.8µM*
Cc1c(O)nc(SCC(=O)Nc2ccc(Cl)cc2Cl)n(-c2ccc(F)cc2)c1=O	13.8%[59 µM]	x	x	-27.8%	1.9%	-15.0%
CCN(CC)CCOC(=O)C1(c2ccc([N+](=O)[O-])cc2)CCCC1	12.6µM*!	3.7%	7.6%	-30.3%	12.6%	4.7%
CCNc1ccc(C(=O)OCC)cc1NC(=O)c1cccc(N(C)C)c1	50.1µM*	-9.6%	9.6%	u	-18.1%	u
CCNc1nc(NCC)nc(N/N=C/c2ccc(N(C)C)cc2)n1	50.1µM*	u	24.8%	u	-20.6%	44.7µM*
Cc1ccc(C)c(OCCCCn2ccnc2)c1	u	x	7.2%	u	9.3%	u
Cc1ccc(Nc2nc3ccccc3o2)cc1F	6.5%	x	4.0%	11.2µM*	-3.4%	16.5%
C=CCn1c(COc2cccc3ccc(C)nc23)nnc1SCC(=O)O	-36.1%[59 µM]	x	-11.2%	28.2µM*	33.3%	1.6%
CCOc1ccc(-c2csc(C3COc4ccccc4O3)n2)cc1 (stereo not drawn)	x	x	x	6.3%	25.8%	x
O=C(NCC(=O)N1CCCCCCC1)c1cccc([N+](=O)[O-])c1	1.26µM*	2.9%	x	-9.0%	8.0%	-6.5%
FC(F)(F)c1ccc(Cl)c(-n2c(-c3cc(-c4ccco4)[nH]n3)n[nH]c2=S)c1	15.8µM*	x	-18.4%	-30.2%	11.1%	-38.3%
Nc1ccc(C(=O)OCC(=O)N2CCc3ccccc3C2)cc1[N+](=O)[O-]	-48.0%[59 µM]	-5.1%	-9.6%	-31.6%	1.4%	-33.4%
COC(=O)c1cc(NS(=O)(=O)c2ccc(NCc3cccnc3)c(N)c2)cc(C(=O)OC)c1	35.5µM*	-6.8%	-2.6%	-7.1%	36.5%	-9.8%
CCCCc1ccc(C(=O)Nc2ccc3nc(N4CCN(CC)CC4)cc(C)c3c2)cc1	-1.6%[59 µM]	x	x	-1.7%	30.9%	3.5%
CSCc1ccc(C(=O)NC2CC(C)(C)Cc3c2cnn3-c2ccc(F)cc2)o1 (stereo not drawn)	-24.7%[59 µM]	x	-6.6%	u	7.0%	-37.5%
O=[N+]([O-])c1ccc2nc(/C=C/c3ccc(Cl)cc3)[nH]c2c1	14.3%[59 µM]	-0.4%	-14.3%	-30.7%	-1.9%	-34.1%
Clc1ccc(SCCCCn2ccnc2)cc1	u	-4.4%	-17.2%	7.94µM*	u	50.1µM*
CCCCNc1nc2ccccc2c2nc(-c3ccccc3)nn12	115.9%[59 µM]	x	x	95.3%	121.8%	79.2%
COc1ccc(C(=O)Nc2ccccc2C(=O)N2CCCCCC2)cc1OC	10.6%	x	7.4%	-9.7%	13.7%	1.5%
SMILES	G9a block	L3MBTL1 inh	Sfp inh	JMJD2A Tudor	HP1b binding inh	BAZ2B inh
CCN(CC)C(=O)CN1CCN(c2ncccn2)CC1	5.62µM*	3.1%	89.1µM*	4.47µM*	u	25.1µM*
CC(=O)OCC(=O)[C@@]1(O)CCC2C3CC[C@H]4CC(O)CC[C@@]4(C)C3C(=O)C[C@]21C (stereo partly drawn)	x	x	5.6%	x	x	x
O=C(NCc1ccco1)C1CC(c2c(Cl)cccc2Cl)=NO1 (stereo not drawn)	u	-4.2%	79.4µM*	-23.4%	20.2%	-20.5%[57.1 µM]
Cc1nc(N2C(=O)C(=O)/C(=C(/O)c3ccccc3)C2c2ccco2)sc1C (stereo not drawn)	u	-4.1%	14.1%	u	5.4%	-0.4%
COc1ccc(-c2csc(Nc3ccc(S(N)(=O)=O)cc3)n2)cc1	-8.5%[2.33 µM]	x	u	-18.9%	-28.2%	50.1µM*
Cc1c(C)n(C)c2ccc(C(=O)NCCCN3CCOCC3)cc12	-13.4%	x	-1.1%	u	4.0%	-21.8%[57.1 µM]
O=C(NCCc1ccccc1)C(=O)NCC(c1ccc2c(c1)OCO2)N1CCOCC1 (stereo not drawn)	17.1%[59 µM]	x	x	-1.9%	27.3%[57 µM]	11.6%
C=CCn1c(SCC(=O)c2ccccc2)nnc1-c1cc2ccccc2o1	50.1µM*	-5.1%	-23.0%	-17.4%	26.7%	-4.4%
Cc1noc(C)c1-c1nccc(N(C)C)n1	17.9%[0.501 µM]	x	20.0%	x	x	x
Cc1cc(NC(=O)CCN2C(=O)/C(=C\c3ccccc3Cl)SC2=S)no1	8.1%	x	50.1µM*	-5.6%	32.7%	-6.3%
Cc1c(C)n(C)c2ccc(C(=O)NCCc3ccco3)cc12	x	x	u	u	u	35.5µM*
O=C(CNC1CCCC1)Nc1cc(Cl)ccc1[N+](=O)[O-]	44.7µM*	-2.6%	56.2µM*	1µM*	39.8µM*	56.2µM*
COc1cccc(/C(C)=N/Nc2ccc(S(=O)(=O)N3CCCCC3)cn2)c1	7.1%[12.7 µM]	-10.7%	x	-30.4%	48.6%	-7.1%
CC(=O)OC(/C(O)=C(\C#N)c1nc2ccccc2[nH]1)c1ccccc1 (stereo not drawn)	6.5%[59 µM]	4.8%	11.1%	-11.6%	18.2%	x
CC(=O)N1CCN(CC(=O)Nc2ccc(C)c(S(=O)(=O)N(C)C)c2)CC1	4.47µM*	0.3%	-16.9%	5.62µM*	u	79.4µM*
O=c1c(Cl)c(NCCCO)cnn1-c1nc2ccccc2[nH]1	5.6%[12.7 µM]	-9.2%	12.3%	-21.2%[11.4 µM]	-0.7%	50.1µM*
CCOc1ccc(-n2c(CCC(=O)O)ccc2-c2ccc(Br)cc2)cc1	10µM*	x	x	u	u	39.8µM*
COc1ccc(CNCC(C)NCc2ccc(OC)c(OC)c2)cc1OC (stereo not drawn)	-12.6%	x	-7.4%	-17.8%	36.0%	-1.3%
O=C(CCCn1c(=O)c2cccn2c2ccc(F)cc21)NCc1ccc(Cl)cc1	8.6%[59 µM]	x	x	1.6%	27.1%	-3.3%
